Several values for one entry are separate records, joined by “and”; a condition that tells them apart may be missing. Equal values may be shown once. Activity calls are given as the source filed them.
Legend:
[1] = A549 cell viability effects, profiling panel, calcein-AM fluorescence, 48 h, basal (AID 1162); conditions: higher = more signal
[2] = adipocyte viability effects, profiling panel, cell-based, 3T3-L1 adipocytes, calcein-AM fluorescence, 48 h, basal (AID 1163); conditions: 3T3-L1 adipocytes viability, higher = more signal
[3] = HepG2 cell viability effects, profiling panel, calcein-AM fluorescence, 48 h, basal (AID 1164); conditions: higher = more signal
[4] = MM1S cell viability effects, profiling panel, calcein-AM fluorescence, 48 h, basal (AID 1165); conditions: higher = more signal;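 note: viability of MM1S multiple myeloma cells under basal unstimulated conditions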
[5] = basal RPMI8226 viability, no added stimulus, profiling panel, cell-based, calcein-AM fluorescence, 48 h, PK04 Diversity Set (AID 1166); conditions: RPMI8226 myeloma viability, higher = more signal;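 note: cells grown under basal conditions without added stimulus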
[6] = basal HepG2 mitochondrial membrane potential changes, profiling panel, cell-based, JC-1 fluorescence, 24 h, 100 nL compound (AID 1167); conditions: higher = more signal
[7] = basal 3T3-L1 adipocyte mitochondrial potential changes, profiling panel, cell-based, JC-1 fluorescence, 3T3-L1 adipocytes, 24 h, 100 nL compound (AID 1168); conditions: JC-1 mitochondrial fluorescence, higher = more signal, called active from +8 up or from −8 down
[8] = basal RPMI8226 mitochondrial membrane potential changes, profiling panel, cell-based, JC-1 fluorescence, 24 h, 100 nL compound (AID 1169); conditions: RPMI8226 myeloma, JC-1 mitochondrial potential fluorescence, higher = more signal
[9] = basal MM1S mitochondrial membrane potential changes, profiling panel, cell-based, JC-1 fluorescence, 24 h, 100 nL compound (AID 1170); conditions: higher = more signal
[10] = A549 lung cancer cell viability effects, profiling panel, resazurin fluorescence, 24 h, PK04 Diversity Set (AID 1171); conditions: higher = more signal, called active from +8 up or from −8 down
Note: test concentration not given here.

Row | Structure (SMILES) | z-score [1] | z-score [2] | z-score [3] | z-score [4] | z-score [5] | z-score [6] | z-score [7] | z-score [8] | z-score [9] | z-score [10]
1 | CC(C)CCN1CCc2nc(-c3ccccc3)c3c(c2C1)CO[C@@H](C)C3 | -0.0742 | -0.626 | 1.15 | -1.18 | 0.0677 | 0.361 | -0.395 (inactive) | -0.173 | 0.324 | -0.191 (inactive)
2 | CCOC(=O)NN=C1C[C@@H](O)[C@@H](O)[C@@H]2[C@@H]3C(=O)N(Cc4ccc5c(c4)OCO5)C(=O)[C@@H]3CC[C@@H]12 | 1.24 | -0.54 | 0.32 | 0.511 | 0.466 | 0.598 | 1.11 (inactive) | 0.612 | -1.25 | 0.0533 (inactive)
3 | COC(=O)C1=C(C)N(Cc2ccccc2)C2=C(C(C)=O)[C@H](c3ccccc3)[C@@](O)(C(=O)OC)C(=O)N2[C@@H]1c1ccccc1 | 1.73 and 0.919 | -0.0798 and 0.56 | 0.954 and 0.364 | 0.592 and 0.378 | 0.604 and 0.984 | 3.1 and 0.826 | -1.09 (inactive) and 2.47 (inactive) | -0.938 and -0.592 | -0.444 and 0.924 | 1.78 (inactive) and 0.197 (inactive)
4 | C=C[C@@H](OC)[C@H](O)c1ccc(OCCO)cc1 | 0.143 and 0.72 | -0.434 and 0.971 | 0.124 and 0.628 | 0.663 and 0.916 | -0.486 and 0.64 | -0.244 and 0.904 | 0.36 (inactive) and -1.97 (inactive) | -0.982 and -0.69 | 0.88 and -1.28 | -0.133 (inactive) and -0.135 (inactive)
5 | C=CCN(Cc1ccccc1)C(=O)C(c1cccs1)N(C(=O)/C=C\C(=O)O)c1c(Cl)cccc1CO (stereo not given) | -0.159 and -0.34 | 0.036 and -0.0047 | -0.876 and -0.217 | 1.21 and 1.6 | 1 and -0.538 | -0.267 and -0.148 | 0.426 (inactive) and 0.223 (inactive) | -0.917 and 0.247 | -0.871 and -0.502 | 0.351 (inactive) and -0.519 (inactive)
6 | CC(C)C(=O)N[C@@H]1CCCN1C(=O)C=Cc1ccccc1 | 0.516 | 0.709 | 0.546 | 0.391 | -0.463 | -0.201 | -0.481 (inactive) | 0.119 | 0.304 | -0.123 (inactive)
7 | C[N+](C)(C)CCCCNC(=O)[C@H]1C[C@H]2C(=O)N[C@@H](CCCC[N+](C)(C)C)C(=O)N2[C@H]1c1ccc(O)cc1 | -0.231 and -0.502 | -1.46 and 0.308 | -0.905 and -1.22 | -0.088 and -0.298 | -0.598 and -0.804 | -0.982 and -1.85 | -0.258 (inactive) and -0.841 (inactive) | 0.629 and -0.808 | -0.588 and -0.423 | -0.471 (inactive) and -0.706 (inactive)
8 | C#CCCCON=C1C[C@@H](O)[C@@H](O)[C@@H]2[C@@H]3C(=O)N(C4CCCCC4)C(=O)[C@@H]3CC[C@H]12 | -0.0446 | -0.277 | 1.15 | 0.471 | -0.584 | 0.289 | 0.201 (inactive) | 0.515 | -0.353 | 0.108 (inactive)
9 | C=C[C@H](C)[C@H](O)c1ccc(O)c2ccccc12 | 0.0619 and 0.429 | 0.114 and -0.0793 | -0.461 and 0.756 | -2.53 and -2.69 | -0.233 and -0.17 | -1.28 and -0.0285 | -0.193 (inactive) and 1.11 (inactive) | -1.01 and 0.71 | -1.76 and 0.307 | -0.52 (inactive) and -0.539 (inactive)
10 | COC(=O)C1=C(C)N(Cc2ccccc2)[C@]23O[C@](C(=O)OC)(C(=O)N2[C@@H]1c1ccccc1)[C@@H](c1ccccc1)[C@@H]3C(=O)c1ccccc1 | 0.668 and 0.418 | 1.64 and 0.204 | 0.344 and 0.832 | 0.54 and 0.391 | -0.0139 and 0.294 | 2.68 and 2.31 | 1.13 (inactive) and 0.417 (inactive) | 0.535 and -0.253 | -0.00272 and 0.667 | 0.266 (inactive) and 1.05 (inactive)
11 | CCCCCN1CC=CC23O[C@@H]4C=CCCOC(=O)C4[C@H]2C(=O)N(C(C)CO)[C@@H]3C1=O (stereo not given in full) | -0.345 and -0.691 | 0.94 and -0.707 | -1.46 and -0.31 | 0.737 and 0.402 | 0.254 and -0.282 | -0.473 and -1.11 | -0.354 (inactive) and -0.522 (inactive) | 0.861 and -0.0156 | -0.141 and 0.641 | 1.08 (inactive) and 0.713 (inactive)
12 | COC(=O)[C@@]1(Cc2ccccc2)[C@H]2c3cc(C(=O)N(C)C)n(Cc4ccc(C)c(F)c4F)c3C[C@H]2CN1C(=O)c1ccccc1 | -3.17 and -1.66 | 0.42 and 0.702 | -2.78 and -1.77 | -3.27 and -3.16 | -4.73 and -4.71 | -2.92 and -1 | -1.35 (inactive) and -1.29 (inactive) | -0.926 and -0.872 | -3 and -1.7 | -3.06 (inactive) and -1.94 (inactive)
13 | C=C(C)C(=O)OC[C@@H]1CN2[C@@H](CC[C@@H](C)[C@@H]2c2ccc(Br)cc2)C(=O)O1 | 0.254 | -0.2 | 1.08 | 0.419 | 0.427 | 0.642 | 0.945 (inactive) | -0.28 | -0.631 | 0.173 (inactive)
14 | O=C(NN=C1C[C@@H](O)[C@@H](O)[C@@H]2[C@@H]3C(=O)N(Cc4ccc5c(c4)OCO5)C(=O)[C@@H]3CC[C@H]12)OCc1ccccc1 | 0.356 | -0.263 | 0.339 | 0.172 | 0.102 | 1.3 | 0.415 (inactive) | 0.559 | -1.79 | -0.31 (inactive)

Reference: PubChem BioAssay
